Results filed as inconclusive are left out. Entries that show only a call come without a potency. The source made the active and inactive calls. Unless noted, the call rests on the fitted dose curve; in most records, active means well fitted curve in the direction sought with a large enough effect in the repeat runs; inconclusive means weak or mixed curves; inactive means no such curve, though single readings can be large; an effect the other way counts as inactive or inconclusive.
Key:
[1] = qHTS assay to identify small molecule antagonists of the estrogen receptor alpha (ER-alpha) signaling pathway using the BG1 cell line in the presence of 0.1 nM 17-beta-estradiol - cell viability counter screen (AID 1259241); further: nearly all actives have a fitted effect of over 40% in size
Procedure, shortened: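 The cell line endogenously expresses full-length ER-alpha and carries four EREs driving luciferase. Cells are cultured 5 days hormone-free, treated 22 hr with compounds and 0.1 nM estradiol, then viability is read by fluorescence.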

[2] = qHTS assay to identify small molecule antagonists of the androgen receptor (AR) signaling pathway using the MDA cell line in the presence of 0.5 nM R1881 - cell viability counter screen (AID 1259242); further: nearly all actives have a fitted effect of over 45% in size
Procedure, shortened: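 MDA-kb2 cells (MMTV-luciferase, AR/GR responsive) were treated with compounds plus 0.5 nM R1881 (final) for 16 hr at 37C, 0% CO2. Viability was then read in the same wells as live-cell protease fluorescence (CellTiter-Fluor, 30 min).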

[3] = target: Estrogen receptor (Homo sapiens) (UniProt P03372); assay: qHTS assay to identify small molecule antagonists of the estrogen receptor alpha (ER-alpha) signaling pathway using the BG1 cell line in the presence of 0.1 nM 17-beta-estradiol (AID 1259244); further: nearly all actives have a fitted effect of over 50% in size
Procedure, shortened: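 VM7Luc4E2 cells (endogenous full-length ER-alpha, 4×ERE-luciferase), kept 5 days in phenol red-free, charcoal-stripped FBS medium; 4,000 cells/well. Compounds added with 0.1 nM (final) 17beta-estradiol, 22 hr at 37C; luminescence read with ONE-Glo after 30 min.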

[4] = qHTS assay to identify small molecule HDAC inhibitors (AID 1259364); further: top concentration of the series differs between compounds; nearly all actives have a fitted effect of over 45% in size
Procedure, shortened: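 Wild-type HCT-116 cells, plated overnight at 37 C, exposed to compounds 2 hr at 37 C; luminogenic HDAC-Glo substrate then added 30 min at room temperature. Luminescence reports relative endogenous class I/II HDAC activity.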

[5] = qHTS assay to identify small molecule HDAC inhibitors - cell viability counter screen (AID 1259365); further: series mostly up to about 92 µM; nearly all actives have a fitted effect of over 50% in size
Procedure, shortened: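 Viability readout: CellTiter-Glo luminescence. Wild-type HCT-116 cells, 2hr compound treatment following overnight attachment at 37 C.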

[6] = qHTS assay to identify small molecule agonists of the sonic hedgehog signaling (Shh) pathway - cell viability counter screen (AID 1259366); further: nearly all actives have a fitted effect of over 50% in size
Procedure, shortened: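 Viability measured fluorometrically (CellTiter-Fluor, 1hr, 37C) in 3T3 Gli1-Luc reporter cells after 23hr compound exposure within a 24hr incubation at 37C/5% CO2.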

[7] = qHTS assay to identify small molecule antagonists of the sonic hedgehog signaling (Shh) pathway - cell viability counter screen (AID 1259367); further: nearly all actives have a fitted effect of over 55% in size
Procedure, shortened: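 Seed 3T3 Gli1-Luc cells at 2,000 per well; incubate 4 hr; add compound in DMSO, then conditioned medium; incubate at 37C with 5% CO2; add CellTiter-Fluor after 23 hr; read fluorescence 1 hr later.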

[8] = qHTS assay to identify small molecule agonists of the sonic hedgehog signaling (Shh) pathway (AID 1259368; calls by dose curve;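 further: NIH/3T3-derived 3T3Gli1-Luc cells carrying a stable Gli1-driven firefly luciferase reporter; series mostly up to about 92 µM; nearly all actives have a fitted effect of over 15% in size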)
Procedure, shortened: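 NIH/3T3-derived 3T3Gli1-Luc cells with stably integrated Gli1-driven firefly luciferase, 2,000 cells/well, compounds added after 4 hr. Incubated 24 hr at 37C, 5% CO2; luminescence read after 30 min with luciferase reagent at room temperature.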

[9] = qHTS assay to identify small molecule agonists of the androgen receptor (AR) signaling pathway in the presence of an antagonist - cell viability counter screen (AID 1259379);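 further: MDA-kb2 human breast cancer cells carrying an MMTV luciferase reporter; series mostly up to about 92 µM; nearly all actives have a fitted effect of over 25% in size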
Procedure, shortened: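 MDA-kb2 cells (MMTV-luciferase, AR/GR), 3,000/well, 5 h attachment, then 3.0 µM nilutamide (final) and compounds at 15 concentrations. Viability by CellTiter-Fluor fluorescence after 16 h at 37 °C, 0% CO2, in the reporter wells.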

[10] = qHTS assay to identify small molecule agonists of the estrogen receptor beta (ER-beta) signaling pathway - cell viability counter screen (AID 1259380); further: nearly all actives have a fitted effect of over 30% in size
Procedure, shortened: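 ER-beta-UAS-bla HEK293T cells in medium with 2% charcoal-stripped FBS, pre-incubated 6 hr, then treated 16 hr at 37C. Cytotoxicity read in the same wells by CellTiter-Glo luminescence after 30 min at room temperature.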

[11] = qHTS assay to identify small molecule antagonists of the estrogen receptor beta (ER-beta) signaling pathway - cell viability counter screen (AID 1259382); further: series mostly up to about 92 µM; nearly all actives have a fitted effect of over 55% in size
Procedure, shortened: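 ER-beta-UAS-bla HEK293T cells in 2% charcoal-stripped FBS medium, treated with compound plus 1 nM 17-beta-estradiol for 16 h at 37C. Viability read by CellTiter-Glo luminescence after 30 min at room temperature in the same wells.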

[12] = target: Estrogen receptor (Homo sapiens) (UniProt P03372); assay: qHTS assay to identify small molecule agonists of the estrogen receptor alpha (ER-alpha) signaling pathway in the presence of an antagonist (AID 1259383; calls by dose curve; further: nearly all actives have a fitted effect of over 15% in size; further: potency means the concentration at half of the fitted maximal effect; on activation: top concentration of the series differs between compounds)
Procedure, shortened: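 VM7Luc4E2 cells express endogenous full-length ER-alpha with an ERE-luciferase reporter and were hormone-deprived for 5 days. Compounds at 15 concentrations were added with 10.0nM ICI-182,780 for 22hr at 37C. Luminescence was read with ONE-Glo.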

[13] = qHTS assay to identify small molecule agonists or antagonists of the thyroid stimulating hormone receptor (TSHR) signaling pathway - wild type cell line counter screen (AID 1259384; calls by dose curve)
Procedure, shortened: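 Wild-type Hek293 cells, 800/well, 18 h at 37C, then compound with Ro20-1724 for 30 min RT. cAMP by HTRF (cAMP-d2/anti-cAMP cryptate), 1 h RT, fluorescence read. 15 concentrations, triplicates.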

[14] = target: Thyrotropin receptor (Homo sapiens) (UniProt P16473); assay: qHTS assay to identify small molecule antagonists of the thyroid stimulating hormone receptor (TSHR) signaling pathway (AID 1259385; calls by dose curve; further: nearly all actives have a fitted effect of over 20% in size)
Procedure, shortened: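 TSHR-HEK293 cells (800/well) plated 18 h, then compounds with Ro20-1724 and TSH at 1.5 ng/mL final, 30 min at room temperature. cAMP quantified by HTRF (cAMP-d2/anti-cAMP-cryptate, 1 h); 15 concentrations in triplicate.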

[15] = qHTS assay to identify small molecule antagonists of the sonic hedgehog signaling (Shh) pathway (AID 1259369; calls by dose curve; further: nearly all actives have a fitted effect of over 45% in size)
Procedure, shortened: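 NIH/3T3-derived Gli1-Luc reporter cells plated 4 h, dosed with compound, then stimulated with conditioned medium for 24 h at 37 C. Firefly luciferase luminescence read after 30 min with detection reagent at room temperature.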

[16] = target: Estrogen receptor beta (Homo sapiens) (UniProt Q92731); assay: qHTS assay to identify small molecule agonists of the estrogen receptor beta (ER-beta) signaling pathway (AID 1259377; active means well fitted activation curve with a large enough effect in the signal ratio in the repeat runs, not every such curve was filed as active; the % refers to the signal ratio)
Procedure, shortened: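 A UAS-controlled beta-lactamase reporter in ER-beta-UAS-bla HEK293T cells reports receptor activation. Compounds act for 16 hr at 37C in 2% charcoal-stripped serum, and a FRET substrate is read by fluorescence after 2 hours.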

[17] = target: Estrogen receptor beta (Homo sapiens) (UniProt Q92731); assay: qHTS assay to identify small molecule antagonists of the estrogen receptor beta (ER-beta) signaling pathway (AID 1259378; active means well fitted inhibition curve with a large enough effect in the signal ratio in the repeat runs, not every such curve was filed as active; the % refers to the signal ratio)
Procedure, shortened: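 ER-beta-UAS-bla HEK293T cells in 2% charcoal-stripped FBS medium treated with compound plus 1nM final 17-beta-estradiol for 16 hr at 37C. Beta-lactamase reporter read by FRET substrate fluorescence after 2 hours at room temperature.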

Thyrotropin receptor (Homo sapiens), sequence (P16473 whole entry, looked up): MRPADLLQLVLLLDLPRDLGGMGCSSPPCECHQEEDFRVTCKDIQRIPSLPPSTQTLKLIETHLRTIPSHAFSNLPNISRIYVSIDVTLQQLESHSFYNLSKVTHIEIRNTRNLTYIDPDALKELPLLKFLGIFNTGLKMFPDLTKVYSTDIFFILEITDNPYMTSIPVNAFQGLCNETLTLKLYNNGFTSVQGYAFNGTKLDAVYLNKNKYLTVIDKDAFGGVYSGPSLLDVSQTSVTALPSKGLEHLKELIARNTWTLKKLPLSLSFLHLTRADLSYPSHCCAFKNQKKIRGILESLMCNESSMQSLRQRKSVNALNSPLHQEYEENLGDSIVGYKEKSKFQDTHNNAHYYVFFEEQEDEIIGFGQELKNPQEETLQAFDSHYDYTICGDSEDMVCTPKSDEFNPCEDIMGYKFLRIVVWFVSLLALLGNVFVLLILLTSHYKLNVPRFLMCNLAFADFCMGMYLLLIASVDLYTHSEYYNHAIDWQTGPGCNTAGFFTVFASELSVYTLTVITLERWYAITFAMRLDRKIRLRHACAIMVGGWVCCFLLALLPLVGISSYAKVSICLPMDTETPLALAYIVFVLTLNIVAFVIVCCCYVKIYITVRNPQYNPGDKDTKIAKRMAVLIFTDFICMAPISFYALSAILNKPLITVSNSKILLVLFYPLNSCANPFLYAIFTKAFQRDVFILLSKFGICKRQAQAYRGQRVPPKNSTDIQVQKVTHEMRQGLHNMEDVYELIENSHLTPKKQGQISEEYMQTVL
Estrogen receptor (Homo sapiens), sequence (P03372 whole entry, looked up): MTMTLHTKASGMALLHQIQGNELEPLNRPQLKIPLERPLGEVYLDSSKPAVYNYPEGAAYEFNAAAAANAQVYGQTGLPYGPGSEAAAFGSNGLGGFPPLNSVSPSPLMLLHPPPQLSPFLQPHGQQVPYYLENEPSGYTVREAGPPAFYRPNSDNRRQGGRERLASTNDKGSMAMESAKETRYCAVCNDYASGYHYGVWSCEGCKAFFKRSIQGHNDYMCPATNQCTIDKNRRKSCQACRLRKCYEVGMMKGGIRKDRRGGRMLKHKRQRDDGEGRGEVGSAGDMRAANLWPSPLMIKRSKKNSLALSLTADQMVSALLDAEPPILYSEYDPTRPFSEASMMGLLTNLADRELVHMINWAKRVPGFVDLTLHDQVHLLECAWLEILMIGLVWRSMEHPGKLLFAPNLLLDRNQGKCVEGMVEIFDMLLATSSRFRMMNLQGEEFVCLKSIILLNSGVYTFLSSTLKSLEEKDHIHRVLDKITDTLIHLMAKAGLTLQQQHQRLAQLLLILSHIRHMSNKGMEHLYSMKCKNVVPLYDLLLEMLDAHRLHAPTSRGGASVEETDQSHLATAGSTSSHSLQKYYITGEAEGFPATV
Estrogen receptor beta (Homo sapiens), sequence (Q92731 whole entry, looked up): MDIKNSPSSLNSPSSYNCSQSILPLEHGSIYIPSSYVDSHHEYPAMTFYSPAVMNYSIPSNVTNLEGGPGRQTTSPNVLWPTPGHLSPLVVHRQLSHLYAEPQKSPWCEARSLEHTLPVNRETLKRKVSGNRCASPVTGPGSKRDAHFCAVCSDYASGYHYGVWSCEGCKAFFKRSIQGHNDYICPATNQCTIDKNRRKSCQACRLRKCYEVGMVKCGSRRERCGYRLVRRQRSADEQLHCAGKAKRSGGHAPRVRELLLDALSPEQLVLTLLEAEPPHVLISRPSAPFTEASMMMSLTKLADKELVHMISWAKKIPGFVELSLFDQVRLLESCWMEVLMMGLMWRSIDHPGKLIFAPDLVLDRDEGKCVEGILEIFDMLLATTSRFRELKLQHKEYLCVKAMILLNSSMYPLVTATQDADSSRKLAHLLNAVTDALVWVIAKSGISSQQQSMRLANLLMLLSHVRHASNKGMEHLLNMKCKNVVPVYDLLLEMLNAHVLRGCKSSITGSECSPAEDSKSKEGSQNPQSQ

Row | SMILES | outcome [1] | Potency [2] | Potency [3] | Potency [4] | outcome [5] | Potency [6] | Potency [7] | outcome [8] | Potency [9] | Potency [10] | Potency [11] | Potency [12] | outcome [13] | outcome [14] | Potency [15] | Potency [16] | outcome [17]
1 | CN1C(=O)COc2c(C(=O)NC3CN4CCC3CC4)cc(Cl)cc21 (stereo not given) | inactive | inactive | inactive | inactive | inactive | inactive | inactive | inactive | inactive | inactive | inactive | inactive | inactive | inactive |  |  | 
2 | O=[N+]([O-])CCO | inactive | inactive | inactive | inactive | inactive | inactive | inactive | inactive | inactive | inactive | inactive |  |  |  |  |  | 
3 | CN=CNc1ccc(C)cc1C | inactive | inactive | inactive | inactive | inactive | inactive | inactive |  |  | inactive | inactive | inactive | inactive | inactive | inactive | inactive | inactive
4 | CS(=O)(=O)Cl | inactive | inactive | inactive | inactive | inactive | inactive |  | inactive | inactive | inactive | inactive | inactive | inactive | inactive |  |  | inactive
5 | C=CCCC#N | inactive | inactive | inactive | inactive | inactive | inactive | inactive |  | inactive | inactive | inactive | inactive | inactive | inactive | inactive | inactive | inactive
6 | BrCC1CO1 (stereo not given) | inactive | inactive | inactive | inactive | inactive | inactive |  | inactive | inactive | inactive | inactive | inactive |  |  |  | inactive | inactive
7 | C#CCOC(=O)/C=C(C)/C=C/CC(C)CCCC(C)C (stereo not given) | inactive | inactive | inactive | inactive | inactive | inactive |  | inactive | inactive | inactive |  | inactive | inactive | inactive | inactive |  | 
8 | CCOc1cc(OP(=S)(OC)OC)nc(CC)n1 | inactive | inactive | inactive | inactive | inactive | inactive |  | inactive | inactive |  | inactive | inactive | inactive |  |  |  | inactive
9 | CC1NCCOC1c1ccccc1 (stereo not given) | inactive | inactive | inactive | inactive | inactive | inactive |  | inactive | inactive |  | inactive | inactive | inactive | inactive | inactive | inactive | inactive
10 | NNC(N)=O | inactive | inactive | inactive | inactive | inactive | inactive | inactive |  | inactive |  | inactive | inactive | inactive | inactive |  |  | inactive
11 | CCN(CCO)CCO | inactive | inactive | inactive | inactive | inactive | inactive | inactive |  | inactive | inactive | inactive | inactive | inactive | inactive | inactive | inactive | inactive
12 | Oc1ccc(Cc2ccc(O)cc2)cc1 | inactive | inactive | inactive | inactive | inactive | inactive | inactive |  | inactive | inactive | inactive | 30.9 µM (active) | inactive | inactive |  |  | 
13 | c1cncc([C@@H]2CCCCN2)c1 | inactive | inactive | inactive | inactive | inactive | inactive |  | inactive |  | inactive | inactive | inactive | inactive | inactive | inactive | inactive | inactive

— PubChem BioAssay (Tox21)
